NTR1 ag – agonists of human neurotensin receptor NTR1; AID 493036; 330,000 compounds, 0.17% hits; activation, % at 20 µM; NTR1-U2OS beta-arrestin-GFP spot imaging, agonist mode;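 active = activation at or above 40% of the spot to cytoplasm intensity ratio, with at least 20 cells analyzed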;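 also: 0% = DMSO without peptide and 100% = 100 nM NTR1 peptide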
VLA-4 inh – inhibition in a human VLA-4 binding assay. P13612. VLA-4 expressing cells, ligand binding flow cytometry. inhibition, % (about 7 µM as worked out from the volumes in the protocol). 330,000 compounds, 0.2% hits. AID 2557; in the data active = inhibition above about 50%
Beta2AR agonist – human beta-2 adrenergic receptor agonism by FAP; Am2.2-beta2AR cells, FAP receptor internalization, flow cytometry; response, % (test concentration not listed); 340,000 compounds, 0.43% hits; AID 504454;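 active = response above a set limit, near 3 SD of response in nonfluorescent compounds, cut at about 42% in these data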
Bfl-1 A1 inh – inhibitors of the anti-apoptotic protein A1, read as caspase activation; MEF A1-2A-BIM cells, Caspase-Glo 3/7 luminescence, 3 h; percent of clofoctol response, vehicle zero; caspase activation, % (no concentration beside the values); 330,000 compounds, 0.066% hits; AID 2462;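 active = over half of replicate activation scores above 10%, or exactly half above 10 with the replicate mean above 10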
GRK2 inh – inhibitors of human GRK2 displacing RNA aptamer | inhibition of aptamer binding, % at 10 µM | 330,000 compounds, 0.59% hits | AID 488847 | bead flow cytometry, FAM-aptamer displacement from GRK2;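 active = inhibition of aptamer binding above 40%, roughly 3 SD of noise, on plates passing a quality check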;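 also: median bead fluorescence of bound FAM aptamer so fluorescent compounds give negative values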
Target sequence (P25098 whole entry, looked up): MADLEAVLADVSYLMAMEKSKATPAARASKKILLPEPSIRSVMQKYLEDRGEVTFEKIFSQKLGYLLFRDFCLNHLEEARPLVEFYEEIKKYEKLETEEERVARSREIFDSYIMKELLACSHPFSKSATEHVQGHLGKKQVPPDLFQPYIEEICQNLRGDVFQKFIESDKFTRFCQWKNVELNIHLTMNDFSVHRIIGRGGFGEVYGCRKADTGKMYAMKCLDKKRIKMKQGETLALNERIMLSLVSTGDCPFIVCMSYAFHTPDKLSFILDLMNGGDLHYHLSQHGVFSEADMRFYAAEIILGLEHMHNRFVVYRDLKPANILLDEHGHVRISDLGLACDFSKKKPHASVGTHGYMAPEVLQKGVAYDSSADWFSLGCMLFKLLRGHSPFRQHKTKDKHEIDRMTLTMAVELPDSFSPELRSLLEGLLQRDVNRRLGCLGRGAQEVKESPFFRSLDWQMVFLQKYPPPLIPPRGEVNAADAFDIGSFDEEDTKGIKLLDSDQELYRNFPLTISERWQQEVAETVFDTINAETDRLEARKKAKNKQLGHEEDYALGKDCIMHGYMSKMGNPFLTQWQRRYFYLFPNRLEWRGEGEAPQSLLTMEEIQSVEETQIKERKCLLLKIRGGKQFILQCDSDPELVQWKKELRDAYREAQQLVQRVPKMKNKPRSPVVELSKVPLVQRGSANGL
VLA-4 mod pick – confirmation of allosteric modulators of human VLA-4 integrin. AID 2813. 1,300 compounds, 2% hits. inhibition, % at 6.7 µM. shares compounds with VLA-4 inh. U937 cells, HUTS-21 LIBS mAb binding, flow cytometry; LDV ligand present at threefold Kd; in the data active = inhibition above about 40%;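 also: 0% = ligand without compound and 100% = no ligand background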
* = called active by the depositor; . = no result shown. This is a sample that favours compounds with a hit; in the whole collection about 1.3% have one here.

SMILES | NTR1 ag | VLA-4 inh | Beta2AR agonist | Bfl-1 A1 inh | GRK2 inh | others
CCCN(CC(=O)Nc1ccccc1OC)C(=O)Cc1ccc2c(c1)CCC2 | 2 | 0 | 5 | 1 | 7
C=CCc1ccccc1Oc1cc(F)nc(N)n1 | 1 | 10 | -3 | -1 | 3
CN1CCc2nc(SCC(=O)Nc3ccc(Cl)cc3)c(C#N)cc2C1 | 0 | 106* | 4 | 0 | 0 | VLA-4 mod pick=-3
CC(C)(C)[C@@H]1C=C(C(=O)O)[C@H](c2ccc(Cl)cc2)N1S(=O)(=O)c1ccccc1 | -2 | 26 | 5 | . | 0 | VLA-4 mod pick=0
CCCOc1ccc(C(=O)Nc2ccc(S(=O)(=O)NC3=NCCCCC3)cc2)cc1 | 0 | 10 | 12 | -1 | 1
O=C(c1ccccc1)c1cc([N+](=O)[O-])ccc1N1CCOCC1 | 2 | 26 | 16 | -2 | 0 | VLA-4 mod pick=32
NC(=O)c1ccccc1NC(=O)c1cc(S(=O)(=O)N2CCCCC2)ccc1N1CCOCC1 | -1 | 6 | -3 | 0 | 0 | VLA-4 mod pick=-4
CCC1=NN(C(=O)Cc2ccc([N+](=O)[O-])cc2)C(O)(C(C)(C)C)C1 (stereo unspecified) | -2 | 58* | 3 | 0 | 3 | VLA-4 mod pick=-6
COCCCNC(=S)N(CCO)Cc1cc2cc3c(cc2[nH]c1=O)OCO3 | 0 | 8 | 7 | 2 | 0
O=C1OC(c2ccc(F)cc2)=N/C1=C\C=C/c1ccccc1 | 0 | 44 | 7 | 1 | 0 | VLA-4 mod pick=3
Cc1c(Cl)cccc1NC(=S)NC1CCCC1 | -1 | 0 | -3 | -1 | 1
O=C(CN1CCCCC1)Nc1nc(-c2ccccc2)cs1 | 2 | 6 | -3 | 1 | 4
COc1ccccc1Nc1nc2ccc(C)cc2cc1C#N | 5 | 108* | 4 | 1 | 1 | VLA-4 mod pick=0
COC(=O)c1ccc(C(=S)N2CCCCC2)cc1 | 2 | 57* | 1 | 1 | 4 | VLA-4 mod pick=4
C=C(C)CN(CC)C(=O)CN1C(=O)NC(C)(c2ccc3ccccc3c2)C1=O (stereo unspecified) | -1 | 50* | -5 | 0 | 2 | VLA-4 mod pick=-13
CCCn1c(SCC(=O)NC)nc2sc3c(c2c1=O)CCC3 | 0 | 57* | -1 | 3 | 0 | VLA-4 mod pick=5
COc1ccc(N2CCN(C(=O)c3ccc4ccccc4n3)CC2)cc1 | 1 | 41 | 2 | 0 | 4 | VLA-4 mod pick=7
COc1ccc(CCNC(=O)CCNC(=O)c2ccc(Br)cc2)cc1OC | -1 | 10 | -3 | 0 | 1
COc1cc(C)nc(-n2nc(C)cc2OC)n1 | 3 | -8 | 3 | 1 | 2 | VLA-4 mod pick=0
CCn1c(SCC(=O)N/N=C/c2ccc(OC)c(OC)c2)nc2ccccc21 | 1 | 23 | -2 | -1 | 2
COCCNC(=O)c1ccc(S(=O)(=O)N2CCCc3ccccc32)cc1 | 2 | -10 | 6 | 0 | 3 | VLA-4 mod pick=6
O=C(NC1=C(Nc2ccc(Cl)cc2)C(=O)c2ccccc2C1=O)c1ccccc1 | 0 | 0 | -3 | 0 | 3
CC(C)C(=O)Nc1nnc(S(=O)(=O)N2CCc3ccccc32)s1 | 2 | -7 | 1 | 0 | 0
CC(=O)C1(C)C(=O)N(c2ccc(F)cc2)C(=O)N1c1ccc(F)cc1 (stereo unspecified) | . | . | -7 | . | .
CCOC(=O)C1CCCN(C2CC(=O)N(c3ccc(C)c(C)c3)C2=O)C1 (stereo unspecified) | -1 | -1 | 0 | 1 | 0 | VLA-4 mod pick=2
N#Cc1c(-c2ccc(Cl)cc2Cl)nc2n(c1=O)CCS2 | 1 | 92* | 26 | -1 | 0 | VLA-4 mod pick=-7
CCC(C)[C@H]1CNC(=O)C(=O)N1CCCc1cc(OC)c(OC)c(OC)c1 (stereo partly specified) | -5 | 12 | -12 | 1 | 0 | VLA-4 mod pick=10
S=C1NC2=C(CCC/C2=C\c2ccccc2)C(c2ccccc2)N1 (stereo unspecified) | 0 | -1 | -2 | 0 | 1
CCn1cc(C(=O)N[C@@H](CCSC)C(=O)NCCOC)c(=O)c2cc3c(cc21)OCO3 | -1 | 8 | -1 | 0 | 2
Cc1cc(C)nc(N2CCN(C(=O)CCC(=O)Nc3nnc(C(C)C)s3)CC2)n1 | 2 | -7 | -2 | 0 | 5
